Shown is part of a subset that was picked to be rich in hits.
p53null 39C tox = qHTS Screen for Compounds that Selectively Target Cancer Cells with p53 Mutations: Cytotoxicity of p53 Null Cells at the Nonpermissive Temperature | H1299 p53-null (neo) cells, 39C, ATPlite viability, 24 h | Potency, µM (top dose mostly 46.1 µM), inactives show top-dose activity, negative = cell killing, actives largely listed as cytotoxic | 55,000 compounds, 0.97% hits;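 also: potency is read from the fitted curve at half-maximal effect; 0% = DMSO only and -100% = full killing by 100 µM tamoxifen; nearly all actives have a fitted effect of over 50% in size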
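Following overnight plating at 37C (600 cells/well), H1299-neo or H1299-p53A138V cells are dosed up to 46 uM. Incubation lasts 24 hr at 39C before ATP detection.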
OvCa metastasis = Primary qHTS assay for Inhibitors of ovarian cancer metastasis using an organotypic tumor microenvironment (TME) model | 46,000 compounds, 0.1% hits | Potency, µM (doses to about 45.8 µM), without a hit: top-dose activity change, negative = inhibition, usual class: inhibitors | SKOV3ip1-GFP adhesion/invasion on 3D omental model, fluorescence;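 also: potency is read from the fitted curve at half-maximal effect; plate controls were DMSO wells for no effect and tomatine positive control wells for full effect; nearly all actives have a fitted effect of over 65% in size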
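qHTS, 4-pt dose (0.36-46 umol/L); SKOV3ip1-GFP, 1,200 cells/well, no FBS; primary omental fibroblast/mesothelial co-culture 48 h pre-grown; 2 h RT + 16 h 37 C; PBS wash, 4% PFA; GFP count 488/509 nm.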
NTMT1 inhibitor = Primary qHTS for Inhibitors of N-terminal methyltransferase 1 (NTMT1): MTaseGlo Assay; Potency, µM (doses to about 114 µM), inactives show at the top dose activity change, negative = inhibition, actives largely listed as inhibitors; NTMT1 MTase-Glo SAH luminescence, purified enzyme; N-terminal Xaa-Pro-Lys N-methyltransferase 1 (Homo sapiens), Q9BV86; AID 1645870, 2021; 59,000 compounds, 2.5% hits;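 also: potency is read from the fitted curve at half-maximal effect; plate controls were DMSO vehicle for no effect and no enzyme for full effect; nearly all actives have a fitted effect of over 65% in size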
p53null 32C tox = qHTS Screen for Compounds that Selectively Target Cancer Cells with p53 Mutations: Cytotoxicity of p53 Null Cells at the Permissive Temperature | 55,000 compounds, 0.62% hits | Potency, µM (doses to about 46.1 µM), without a hit: at the top dose activity change, negative = cytotoxicity, actives largely listed as cytotoxic | AID 903, 2007 | H1299-neo p53 null cells, ATP luminescence, 24 h, 32C;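 also: potency is read from the fitted curve at half-maximal effect; 0% = DMSO only and -100% = full killing by 100 µM tamoxifen; nearly all actives have a fitted effect of over 55% in size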
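ATP-content luminescence in p53-null H1299-neo cells after 24 h compound exposure (up to 46 uM) at 32C permissive temperature; 0% and 100% killing set by DMSO and 100 uM tamoxifen; Hill-equation AC50.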
DYRK1A inh-1 = Assay for Inhibitors of Dual-Specificity Tyrosine-(Y)-Phosphorylation Regulated Kinase 1A (Kinase-Glo assay); 100 compounds, 80% hits; AID 2705, 2010; Potency, µM (series often up to 76.9 µM), for the others: at the highest dose activity change, negative = inhibition, actives largely listed as inhibitors; recombinant DYRK1A, Kinase-Glo ATP depletion luminescence; shares compounds with NTMT1 inhibitor
CLK4 inh-1 = Confirmation Assay for Inhibitors of CDC-like Kinase 4 (Kinase-Glo Assay): SAR round 2; shares compounds with NTMT1 inhibitor; recombinant Clk4, Kinase-Glo ATP luminescence, 4.5 h; Potency, µM (top dose mostly 76.9 µM), for inactives: at the top dose activity, negative = inhibition, actives largely listed as inhibitors; 90 compounds, 90% hits; AID 493204, 2011
CLK4 inh-2 = Kinase Inhibition Study on Inhibitors of CDC-like Kinase 4 (Reaction Biology data): SAR round 2; shares compounds with NTMT1 inhibitor; Reaction Biology kinase assay, 10 uM ATP; Potency, µM, hits mostly inhibitors; 65 compounds, 100% hits; calls by dose curve
DYRK1A inh-2 = Kinase Inhibition Study on Inhibitors of Dyrk1a (Reaction Biology data); 65 compounds, 90% hits; shares compounds with NTMT1 inhibitor; AID 504424, 2011; Potency, µM, hits mostly inhibitors; Reaction Biology kinase assay, 10 uM ATP;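 active = compounds that showed inhibition of Dyrk1a and received a fitted potency; inactive = compounds that showed no inhibition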
CLK2 inh = Kinase Inhibition Study on Inhibitors of CDC-like Kinase 2 (Reaction Biology data). shares compounds with NTMT1 inhibitor. Reaction Biology kinase assay, 10 uM ATP. Potency, µM, most hits filed as inhibitors. 65 compounds, 90% hits. AID 504427, 2011;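 active = compound that inhibits Clk2 kinase in the dose series, with an IC50 potency reported; inactive = no inhibition seen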
Target sequence (P49760 whole entry, looked up): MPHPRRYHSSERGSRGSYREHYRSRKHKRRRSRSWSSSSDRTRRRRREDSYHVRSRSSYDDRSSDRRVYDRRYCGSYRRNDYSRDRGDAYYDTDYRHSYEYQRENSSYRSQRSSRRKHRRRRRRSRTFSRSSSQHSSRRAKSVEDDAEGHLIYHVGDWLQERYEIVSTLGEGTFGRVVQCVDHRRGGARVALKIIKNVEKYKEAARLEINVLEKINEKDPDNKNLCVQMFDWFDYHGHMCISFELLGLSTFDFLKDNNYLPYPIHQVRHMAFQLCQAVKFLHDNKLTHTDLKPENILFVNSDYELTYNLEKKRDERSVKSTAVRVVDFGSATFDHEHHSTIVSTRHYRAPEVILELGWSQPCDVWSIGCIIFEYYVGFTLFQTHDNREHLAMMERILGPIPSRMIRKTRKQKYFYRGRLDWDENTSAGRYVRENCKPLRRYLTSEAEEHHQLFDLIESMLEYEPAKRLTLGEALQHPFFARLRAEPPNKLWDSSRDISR
CLK3 RBC = Kinase Inhibition Study on Inhibitors of CDC-like Kinase 3 (Reaction Biology data); shares compounds with NTMT1 inhibitor; recombinant CLK3 kinase assay, 10 uM ATP; Potency, µM, usual class: inhibitors; 65 compounds, 40% hits;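 active = compounds that inhibited Clk3 enough in the ten-dose series to give a half-maximal potency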
DYRK1B RBC = Kinase Inhibition Study on Inhibitors of Dyrk1b (Reaction Biology data). shares compounds with NTMT1 inhibitor. Recombinant Dyrk1b kinase assay, 10 uM ATP. Potency, µM, hits mostly inhibitors. 65 compounds, 80% hits. AID 504429, 2011;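 active = compounds whose dose response shows an inhibitor phenotype against the kinase Dyrk1b; inactive = compounds showing no inhibitor phenotype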
CLK1 inh = Kinase Inhibition Study on Inhibitors of CDC-like Kinase 1 (Reaction Biology data) | Potency, µM, actives largely listed as inhibitors | shares compounds with NTMT1 inhibitor | recombinant Clk1 kinase assay, 10 uM ATP | 65 compounds, 90% hits | AID 504430, 2011;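 active = compounds that block the splicing kinase Clk1 enough to give a fitted half-inhibition concentration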
NNMT inh = Counterscreen qHTS for Inhibitors of N-terminal methyltransferase 1 (NTMT1): NNMT MTaseGlo assay; NNMT MTase-Glo luminescence, SAH detection; shares compounds with NTMT1 inhibitor; 120 compounds, 10% hits; Potency, µM (top dose mostly 57.1 µM), for inactives: top-dose activity, negative = inhibition, usual class: inhibitors
* hit, by the source's call; i = inactive; ? = inconclusive; . = no result shown; [ ] = dose if it differs, or a comment. Unless noted, calls follow the shape of the dose curve; as a rule, active = well fitted curve in the direction sought with a large enough effect; inconclusive = small, poorly fitted or top-dose-only effect, or another doubt; inactive = no such curve, though single readings can be large; an effect the other way counts as inactive or inconclusive.

SMILES	p53null 39C tox	OvCa metastasis	NTMT1 inhibitor	p53null 32C tox	DYRK1A inh-1	others
CN(Cc1ncc[nH]1)c1ncnc2ccc(-c3ccc4c(c3)OCO4)cc12	.	.	?	.	0.73µM*
O=C(Nc1ccc(F)cc1F)N1CCN(c2ccc(Cl)c(Cl)c2)CC1	?	-29%	1%	-28%	.
FC1(F)Oc2ccc(-c3ccc4ncnc(NCc5cccs5)c4c3)cc2O1	.	.	6%	.	?
CC(C)(CO)n1cc(C(=O)c2cncc(NC(=O)Cc3ccc(Cl)cn3)c2)c2cnc(N)nc21	.	.	5%	.	.
OCc1ccc(-c2ccc3ncnc(N4CCOCC4)c3c2)o1	.	.	-14%	.	.	CLK4 inh-1=0.52µM*;CLK4 inh-2=1.1*;DYRK1A inh-2=15µM*;CLK2 inh=14µM*;CLK3 RBC=i;DYRK1B RBC=15µM*;CLK1 inh=5.3µM*
C[C@@H](O)c1ccc(-c2ccc3ncnc(NCc4cccs4)c3c2)o1	.	.	-10%[57.5 µM]	.	.	CLK4 inh-1=1.5µM*
CN(C)CCNc1ncnc2ccc(-c3ccc4c(c3)OCO4)cc12	.	.	?	.	1.6µM*	CLK4 inh-2=1.9*;DYRK1A inh-2=1.4µM*;CLK2 inh=15µM*;CLK3 RBC=i;DYRK1B RBC=7.3µM*;CLK1 inh=4.2µM*
CN(C)C(=O)Nc1cc(-c2ccccc2)ccc1N(C)C	.	.	-3%[57.5 µM]	.	.	NNMT inh=-8%
c1nc(NCCc2cnc[nH]2)c2ccc(-c3ccc4c(c3)OCO4)cc2n1	.	.	-18%	.	23µM*
CN1CCCC1CCNc1ncnc2ccc(-c3ccc4c(c3)OCO4)cc12 (stereo not drawn)	.	.	-29%[57.5 µM]	.	4.1µM*	CLK4 inh-2=7.1*;DYRK1A inh-2=5.6µM*;CLK2 inh=8.6µM*;CLK3 RBC=i;DYRK1B RBC=8.2µM*;CLK1 inh=5.2µM*
CC(C)c1ccccc1-c1ncc(F)c(NC2(c3ccc(-c4cccnc4)cc3)CC2)n1	.	.	13%	.	.
COC(=O)c1ccnc(NCc2ccc(O)c3ncccc23)c1	.	.	25%	.	.
Cc1nc(C#Cc2ccnc(Cl)c2)c(C)n1-c1ccc(OC(F)(F)F)cc1	.	.	?	.	.	NNMT inh=-17%
CCc1cccc(CC)c1NC1=NS(=O)(=O)c2ccccc21	-11%	3%	14%	-5%	.
COc1cc2c(Nc3cc(F)c(Cl)c(Cl)c3)ncnc2cc1OCC1CCCN(C)CCC1	.	.	35µM*	.	.	NNMT inh=?
Cc1cccc(N2CCN(c3ccc(NC(=O)c4ccccc4)cc3C(=O)O)CC2C)c1 (stereo not drawn)	-3%	0%	-5%	0%	.
CCOc1ccc(S(=O)(=O)Nc2ccc(O)c(Sc3ncn[nH]3)c2)cc1	4%	.	.	7%	.
COc1cc2c(NC3CCN(C(C)C)CC3)nc(C3CCCCC3)nc2cc1OCCCN1CCCC1	.	12µM*	?	.	.	NNMT inh=?

Bioassay records deposited in PubChem by National Center for Advancing Translational Sciences (NCATS).
